In PubChem BioAssay (NCATS):
Calls of active or inactive are those of the source. The call rests on the fitted dose curve; in most records, active means well fitted curve in the direction sought with a large enough effect; inconclusive means small, poorly fitted or top-dose-only effect, or effect the other way, or another doubt; inactive means no such curve, though single readings can be large or run the other way.

Test: Inducers of the Endoplasmic Reticulum Stress Response (ERSR) in human glioma: Validation (AID 504836); further: 0% is about no effect
Details: human glioma cells, ER stress response reporter; series mostly up to 38.3 µM; activation: at the top concentration
From the text: Primary protein unfolding takes place for many diseases, including diabetes and hypoxia, , and triggers a reaction in the cells called ER stress response (ERSR). ). ERSR is designed as a repair mechanism, but ultimately leads to cell death via apoptosis if conditions triggering protein unfolding persist (1). The molecular clue to ERSR activation is the enhancement of the expression of key molecular chaperones, including the glucose regulated protein (GRP) 78. GRP78 is the main sensor for protein folding and the main actuator of the ERSR.
In a collaboration between the Southern Research Institute and the NIH Chemical Genomics Center, a cell based screen was developed that reliably uses GRP78 as a sensor to identify small molecules as inducers of ERSR. In resting conditions, GRP78 binds proteins and acts as a natural repressor. Once unfolded proteins are present in the ER, GRP78 releases some of the repressors and binds to the unfolded proteins. The release of the repressors executes the ERSR program. Using a human glioma cell line in a miniaturized, luminescent format, a high-throughput screen was developed to identify actuators of the ERSR.
(1) Soboloff, J. and S. A. Berger (2002). "Sustained ER Ca2+ depletion suppresses protein synthesis and induces activation-enhanced cell death in mast cells." J Biol Chem 277(16): 13812-20.
NIH Chemical Genomics Center [NCGC]
NIH Molecular Libraries Probe Centers Network [MLPCN]
Assay Submitter (PI): Maurizio Grimaldi, Southern Research Institute
Stable transfected human glioma cell line, U87-MG, are dispensed at density 1000 cells/well into Greiner white solid bottom 1536-well assay plates. Compounds are transferred via Kalypsys pin tool equipped with 1536-pin array (10nl slotted pins, V&P Scientific, San Diego, CA). The assay plates will be incubated for 16 hours and developed by adding appropriate quantities of the Promega Bright Glo reagent. The plates will be incubated at room temperature for 10 minutes prior to being transferred into a ViewLux high-throughput CCD imager (PerkinElmer), wherein end-point measurements of luminescence are acquired.

SMILES	activation
Cn1cnc([N+](=O)[O-])c1Sc1ncnc2nc[nH]c12	-1.08% (inactive)
CCCN1C[C@H](CSC)C[C@@H]2c3cccc4[nH]cc(c34)C[C@H]21	-0.831% (inactive)
CCN(CC)CCCC(C)Nc1ccnc2cc(Cl)ccc12 (stereo not given)	-1.94% (inactive)
N#CC(C#N)=Cc1ccc(O)c(O)c1	-2.73% (inactive)
O=C1NC(=O)C(c2ccccc2)(c2ccccc2)N1	2.61% (inactive)
O=c1n(CCCN2CCN(c3cccc(Cl)c3)CC2)nc2ccccn12	0.597% (inactive)
c1ccc2c(c1)OCC(C1=NCCN1)O2 (stereo not given)	-9.99% (inactive)
Cc1ccccc1N1C(=O)c2cc(S(N)(=O)=O)c(Cl)cc2NC1C (stereo not given)	-3.24% (inactive)
Nc1nc2c(ncn2COC(CO)CO)c(=O)[nH]1	-2.41% (inactive)
CC(CN1c2ccccc2Sc2ccccc21)N(C)C (stereo not given)	0.728% (inactive)
CN(C)CCCN1c2ccccc2Sc2ccc(Cl)cc21	2.13% (inactive)
CSc1ccc2c(c1)N(CCC1CCCCN1C)c1ccccc1S2 (stereo not given)	-2.55% (inactive)
O=C(c1ccc(OCCN2CCCCC2)cc1)c1c(-c2ccc(O)cc2)sc2cc(O)ccc12	2.09% (inactive)
Cc1oncc1C(=O)Nc1ccc(C(F)(F)F)cc1	-2.62% (inactive)
CCN(CC)CCOC(=O)C1(C2CCCCC2)CCCCC1	-1.2% (inactive)
O=C1N=C(O)CN1/N=C/c1ccc(-c2ccc([N+](=O)[O-])cc2)o1	0.223% (inactive)
C[C@](N)(Cc1ccc(O)c(O)c1)C(=O)O	-3.3% (inactive)
c1ccc(C2CC2)c(OCC2=NCCN2)c1	-3.07% (inactive)
CC(C)NCC(O)c1ccc(O)c(O)c1 (stereo not given)	-4.35% (inactive)
CC1=NS(=O)(=O)c2cc(Cl)ccc2N1	-1.96% (inactive)

SMILES	activation
COC(=O)C1=C(C)NC(C)=C(C(=O)OCCN(C)Cc2ccccc2)C1c1cccc([N+](=O)[O-])c1 (stereo not given)	-4.69% (inactive)
CN(C)CC/C=C1\c2ccccc2COc2ccccc21	0.766% (inactive)
Cc1cnc(C(=O)NCCc2ccc(S(=O)(=O)NC(=O)NC3CCCCC3)cc2)cn1	-3.64% (inactive)
Cc1cccc(C)c1OCC(C)N (stereo not given)	-5.14% (inactive)
O=c1[nH]c2ccccc2n1CCCN1CCC(n2c(=O)[nH]c3cc(Cl)ccc32)CC1	-0.422% (inactive)
N=c1nc(N2CCCCC2)cc(N)n1O	-3.66% (inactive)
CN(C)c1nc(N(C)C)nc(N(C)C)n1	2.76% (inactive)
Cc1cccc(C)c1NC(=O)CN1CCCC1=O	-1.75% (inactive)
CCn1cc(C(=O)O)c(=O)c2ccc(C)nc21	0.0537% (inactive)
CCCC(C)(COC(N)=O)COC(=O)NC(C)C (stereo not given)	-4.43% (inactive)
CC[N+](CC)(CC)CC	-4.71% (inactive)
CC(C)NCC(O)COc1cccc2[nH]ccc12 (stereo not given)	-3.11% (inactive)
COc1ccc(Cc2nccc3cc(OC)c(OC)cc23)cc1OC	-4.87% (inactive)
CCC1(C2=NCCN2)Cc2ccccc2O1 (stereo not given)	-2.44% (inactive)
Cc1cn([C@H]2C[C@H](N=[N+]=[N-])[C@@H](CO)O2)c(=O)[nH]c1=O	-0.344% (inactive)
C=C(C)[C@H]1Cc2c(ccc3c2O[C@@H]2COc4cc(OC)c(OC)cc4[C@@H]2C3=O)O1	-5.64% (inactive)
Cc1[nH]c(=O)c(C#N)cc1-c1ccncc1	-2.85% (inactive)
CN1C[C@H](CNC(=O)OCc2ccccc2)C[C@@H]2c3cccc4c3c(cn4C)C[C@H]21	5.38% (inactive)
Cc1cc2c(C(C)C)c(O)c(O)c(C=O)c2c(O)c1-c1c(C)cc2c(C(C)C)c(O)c(O)c(C=O)c2c1O	-4.89% (inactive)
NC[C@H](O)c1ccc(O)c(O)c1	-3.09% (inactive)
